Test results: PubChem BioAssay (NCI)
This is part of a sample that, as a whole, favours compounds with a hit. Of some 79,000 tested, about 15% had one in any assay. No stated cut-off is given here; in the data, active means growth inhibition above about 70%; inactive means the rest.

Experiments:
[1] = NCI Yeast Anticancer Drug Screen. Data for the rad50 strain (AID 155);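 further: 0% = growth of vehicle-only cultures of the same strain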; conditions: S. cerevisiae rad50 strain growth inhibition; at 50.0 µM; hits give high values
Method in brief: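 Yeast carrying a defined DNA repair defect were exposed to test compounds, and growth was compared with vehicle-treated controls to give percent inhibition.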

[2] = NCI Yeast Anticancer Drug Screen. Data for the mec2-1 strain (AID 157); conditions: S. cerevisiae mec2-1 strain, at 50.0 µM, hits give high values
Method in brief: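 Vehicle-treated cultures served as reference for growth inhibition of compound-exposed mec2-1 yeast.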

[3] = NCI Yeast Anticancer Drug Screen. Data for the sgs1 mgt1 strain (AID 161);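 further: 0% = growth of cultures given vehicle only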; conditions: S. cerevisiae sgs1 mgt1 strain, at 50.0 µM, hits give high values
Method in brief: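 Test agents were incubated with a DNA-repair-mutant yeast strain. Growth was then read and compared against vehicle-treated controls.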

[4] = NCI Yeast Anticancer Drug Screen. Data for the cln2 rad14 strain (AID 165);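 further: 0% = growth equal to vehicle treated cultures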; conditions: S. cerevisiae cln2 rad14 strain, at 50.0 µM, hits give high values
Method in brief: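 Each compound was tested on cln2 rad14 yeast. Inhibition of growth was calculated against vehicle-exposed controls.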

[5] = NCI Yeast Anticancer Drug Screen. Data for the bub3 strain (AID 167); conditions: S. cerevisiae bub3 mutant strain, at 50.0 µM, hits give high values
Method in brief: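 Compounds were applied to a genetically altered yeast strain carrying a cell-cycle control defect. Growth inhibition was scored against vehicle-treated controls.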

[6] = NCI Yeast Anticancer Drug Screen. Data for the mlh1 rad18 strain (AID 175); conditions: S. cerevisiae mlh1 rad18 strain growth inhibition; at 50.0 µM; hits give high values
Method in brief: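 Vehicle-treated cultures served as the reference for growth inhibition in a yeast strain carrying DNA damage repair alterations exposed to each compound.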

Measured: growth inhibition

Cc1cc2nc(CO)[nH]c2cc1C
inactive: [1] -2.95% | [2] -40% | [3] -24.2% | [4] 7.55% | [5] -5.65% | [6] 1.8%

COCCOC(=O)c1ccc(C(C)C)cc1
inactive: [1] 8.8% | [2] 0.35% | [3] 0.2% | [4] -9.35% | [5] 2.75% | [6] -0.45%

O=[N+]([O-])c1ccc(N=Nc2ccc(O)c3ccccc23)cc1
inactive: [1] 13.3% | [2] 1.45% | [3] 21.9% | [4] 16.6% | [5] -25.2% | [6] -9.35%

C#CC(C(C)C)N(CCO)CCCC (stereo not given)
inactive: [1] 11.2% | [2] 4.55% | [3] 8.3% | [4] 7.35% | [5] 26.7% | [6] 16%

CCOC(=O)CSc1c([N+](=O)[O-])ncn1C
inactive: [1] 4.9% | [2] 0.5% | [3] 8.75% | [4] 17.3% | [5] 8.75% | [6] -10.4%

Cc1ccc(C)n1-c1ccsc1C(=O)NNC(=O)C(Cl)Cl
inactive: [1] 5.9% | [2] 13.9% | [3] 24.8% | [4] 21.1% | [5] 21.7% | [6] 20.7%

O=c1[nH][nH]c(=O)c2cc([N+](=O)[O-])ccc12
inactive: [1] 32.9% | [2] 11.6% | [3] 1.7% | [4] -67.7% | [5] -15% | [6] 18.1%

COC(=O)/C=C\C(=O)OC
inactive: [1] 16.1% | [2] 6.85% | [3] -15.1% | [4] -5.65% | [5] -10.3% | [6] 14.7%

Nc1ccccc1C(=O)Nc1ccc(Cl)cc1Cl
inactive: [1] -9.1% | [2] -22.4% | [3] 7.4% | [4] 4.85% | [5] 21.9% | [6] 2.35%

CC(C)C1CCCCC1O (stereo not given)
inactive: [1] -9.15% | [2] -9.1% | [3] -11.5% | [4] -35.5% | [5] -1.4% | [6] 6.8%

COc1ccc(OC)c(/C=C2\CCc3ccccc3C2=O)c1
inactive: [1] 17.4% | [2] -30.1% | [3] 27.5% | [4] 7.4% | [5] 47.7% | [6] -23.6%

CC(C)=CC(=O)OC(=O)C=C(C)C
inactive: [1] -25.3% | [2] -48.4% | [3] -21.2% | [4] 1.8% | [5] -36.6% | [6] -8.65%

CCC(C)(O)c1ccc(C)cc1 (stereo not given)
inactive: [1] 26.5% | [2] 33% | [3] 31.8% | [4] -21.1% | [5] 19.6% | [6] 6.4%

CCO/C=C1\SC(=S)N(c2cccc(C)c2)C1=O
inactive: [1] 11.1% | [2] 13.7% | [3] 1.25% | [4] 13.2% | [5] 14.9% | [6] 16.9%

CN(C)Cc1cc(C(C)(C)CC(C)(C)C)ccc1O
inactive: [1] 38.2% | [2] -3.2% | [3] 6.3% | [4] -43.9% | [5] 17.1% | [6] 42.5%

O=C(NCc1ccco1)Nc1c(Cl)cc(Cl)cc1Cl
inactive: [1] -3.1% | [2] -26.1% | [3] -2.85% | [4] 2.65% | [5] -13.4% | [6] -3.6%

NCCCN
inactive: [1] 8.9% | [2] -7.05% | [3] -11.1% | [4] -5.9% | [5] 3.6% | [6] 6.55%

NC(=S)NN=C1CCCC1
inactive: [1] 2.2% | [2] -5.8% | [3] 4.75% | [4] -19.6% | [5] -2.45% | [6] 7.75%

Cc1cccc([N+](=O)[O-])c1Cl
inactive: [1] -39.2% | [2] -72.5% | [3] -36.5% | [4] 10.6% | [5] -30.8% | [6] -17.6%

O=C(O)CCCC(=O)O
inactive: [1] -36.5% | [2] -0.7% | [3] -22.6% | [4] -21.4% | [5] -51.6% | [6] 4.5%

CCOC(=O)c1coc(C(=O)OCC)c1C(=O)OCC
inactive: [1] -4.95% | [2] -18.1% | [3] 5.25% | [4] -3.05% | [5] 4.6% | [6] 5.3%

O=C1Cc2cc(O)ccc2O1
inactive: [1] -13.4% | [2] -28.2% | [3] -48.6% | [4] -0.85% | [5] -32% | [6] -8.75%

CCOC(=O)C1OC1c1ccccc1 (stereo not given)
inactive: [1] 24.5% | [2] -6.45% | [3] -2.3% | [4] -4.5% | [5] -3.9% | [6] 22.9%

Cc1ccc(S(=O)(=O)O)c(C)c1
inactive: [1] 19.3% | [2] -4.35% | [3] 14.4% | [4] 19.9% | [5] -0.9% | [6] 23.8%

C=CCNc1nnc(C)s1
inactive: [1] 14.9% | [2] 19.7% | [3] -21.6% | [4] -16.2% | [5] -15% | [6] -5.35%

COC(=O)c1ccc(NC(=O)CCl)cc1
inactive: [1] 44.8% | [2] 37% | [3] 50% | [4] 49% | [5] 32.7% | [6] 45.5%

CC1(C)S(=O)(=O)OCCOS1(=O)=O
inactive: [1] -25.4% | [2] 16.6% | [3] 6.75% | [4] -20.5% | [5] 7.35% | [6] 0.15%

O=C(Nc1cc(-c2ccccc2)[nH]n1)c1ccc(Cl)cc1
inactive: [1] -5.35% | [2] -21.1% | [3] 6.05% | [4] -1% | [5] -7.15% | [6] -3.3%

O=C(Nc1ccccc1C(=O)NCC1CC1)c1cccs1
inactive: [1] -13.1% | [2] -29.9% | [3] 3.4% | [4] 5.35% | [5] 5.9% | [6] -1.6%

CCN1C(=O)/C(=C/C=C/N(C)c2ccccc2)SC1=S
inactive: [1] 0.9% | [2] -13.3% | [3] 3.25% | [4] 9.05% | [5] 20.9% | [6] 7.85%

C/C(=N\NC(=O)c1ccccc1N)c1ccccc1O
inactive: [1] 6.15% | [2] -7.75% | [3] 26.6% | [4] 4.5% | [5] 26.1% | [6] 21.7%

S=C1NCc2cncnc2N1
inactive: [1] -13.7% | [2] -2.05% | [3] -6.9% | [4] -8.7% | [5] 3.85% | [6] 18.8%

Oc1ccc(O)cc1
inactive: [1] 20.6% | [2] 15% | [3] -0.45% | [4] -22.6% | [5] -0.85% | [6] 40.3%

Cc1cc(O)ccc1O
inactive: [1] 31% | [2] 25.1% | [3] 7% | [4] -5.05% | [5] 3.5% | [6] 42.3%

CC(=O)c1ccc2c(ccc3ccccc32)c1
inactive: [1] -13.1% | [2] -16.3% | [3] -12.6% | [4] -14.6% | [5] -5.4% | [6] 3.9%

O=c1cc(-c2ccccc2)oc2c1ccc1ccccc12
inactive: [1] 11% | [2] 34.1% | [3] 21.9% | [4] -90.3% | [5] 52.5% | [6] 38.5%

CCN=c1cc2sc3cc(NCC)c(C)cc3nc-2cc1C
inactive: [1] -22.1% | [2] -35.8% | [3] -16.4% | [4] -14.4% | [5] -15.4% | [6] -22.6%

COC(=O)c1[nH]c(=O)c(C#N)c(C(=O)OC)c1C(=O)c1ccccc1
inactive: [1] 5% | [2] -6.4% | [3] 10.5% | [4] 19.2% | [5] -25.1% | [6] 12%

Cc1nc2c(ccc3ccccc32)s1
inactive: [1] 10.4% | [2] -5.35% | [3] 22.7% | [4] 6.45% | [5] 3.5% | [6] 15.4%

C=CCOC(=O)C(=O)OCC=C
inactive: [1] 18.8% | [2] 30.6% | [3] -25.9% | [4] 1.95% | [5] 5.35% | [6] 14.8%
